According to PubChem BioAssay (EPA / NIEHS):
Calls of active or inactive are those of the source. How the source made its calls: active means hit-call score of the fitted dose curve at least 0.9, where 1 is the maximum; inactive means score below 0.9.

How the values were obtained:
[1] = ATG_CRE_CIS: Attagene CIS-FACTORIAL HepG2 Assay for human cAMP Responsive Element (CRE) binding protein 3 (AID 2282926); details: HepG2 CRE cis-reporter, Attagene multiplexed mRNA; actives raise or lower the signal
In short: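 HepG2 cells transiently transfected with cis-element-driven multiple reporter transcription units; CRE reporter mRNA measured 24 h after dosing by RT-PCR, 6-FAM labelling, HpaI digestion and capillary electrophoresis. Bidirectional fit versus DMSO baseline.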

[2] = molecular target: CCAAT/enhancer-binding protein beta (Homo sapiens) (UniProt P17676); test: ATG_C_EBP_CIS: Attagene CIS-FACTORIAL HepG2 Assay for human CCAAT/Enhancer Binding Protein (C/EBP) beta (AID 2282927); details: HepG2 Attagene cis-factorial transcription factor reporter; actives raise or lower the signal
Chain of CCAAT/enhancer-binding protein beta (Homo sapiens) (P17676 whole entry, looked up): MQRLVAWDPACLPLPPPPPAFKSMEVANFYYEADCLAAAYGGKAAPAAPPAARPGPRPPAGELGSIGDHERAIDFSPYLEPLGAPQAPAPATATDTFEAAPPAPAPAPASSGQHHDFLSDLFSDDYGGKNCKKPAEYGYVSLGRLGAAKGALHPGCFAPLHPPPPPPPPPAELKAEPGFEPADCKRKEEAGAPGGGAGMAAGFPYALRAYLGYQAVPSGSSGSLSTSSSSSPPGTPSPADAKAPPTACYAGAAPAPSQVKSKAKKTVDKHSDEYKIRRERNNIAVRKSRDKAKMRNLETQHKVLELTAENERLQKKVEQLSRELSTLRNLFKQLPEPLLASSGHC
In short: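 Transiently transfected HepG2 (MRTU library, endogenous TF-driven promoters); 24 h dosing; total RNA → oligo(dT) RT → PCR → 6-FAM primer extension → HpaI digest → CE; fit bidirectionally vs DMSO.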

[3] = ATG_CMV_CIS: Attagene CIS-FACTORIAL HepG2 Assay for human CMV (Internal Marker) (AID 2282928); details: HepG2 CMV promoter reporter, transcription factor profiling; actives raise or lower the signal;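 further: endpoint acts as a background internal control marker rather than a target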
In short: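 Endogenous transcription factor activity read in HepG2 via transfected cis-promoter reporter units. After 24 h dosing, reporter mRNA measured by RT-PCR/capillary electrophoresis; gain or loss of signal fit relative to DMSO.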

[4] = ATG_DR4_LXR_CIS: Attagene CIS-FACTORIAL HepG2 Assay for human Liver X Receptor (LXR), DR4 submotif (AID 2282929); details: HepG2 Attagene DR4 cis-reporter, mRNA transcription; actives raise or lower the signal
In short: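 Readout: reporter transcript fluorescence after RT-PCR and capillary electrophoresis, fitted bidirectionally against DMSO controls. Human HepG2 liver cells carried transiently transfected multiplexed reporter constructs; endogenous transcription factor activity measured 24 h post-dosing.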

[5] = molecular target: Aryl hydrocarbon receptor (Homo sapiens) (UniProt P35869); test: ATG_Ahr_CIS: Attagene CIS-FACTORIAL HepG2 Assay for human Aryl Hydrocarbon Receptor (Ahr) (AID 2282930); details: HepG2 AhR cis-factorial reporter transcription; actives raise or lower the signal
Chain of Aryl hydrocarbon receptor (Homo sapiens) (P35869 whole entry, looked up): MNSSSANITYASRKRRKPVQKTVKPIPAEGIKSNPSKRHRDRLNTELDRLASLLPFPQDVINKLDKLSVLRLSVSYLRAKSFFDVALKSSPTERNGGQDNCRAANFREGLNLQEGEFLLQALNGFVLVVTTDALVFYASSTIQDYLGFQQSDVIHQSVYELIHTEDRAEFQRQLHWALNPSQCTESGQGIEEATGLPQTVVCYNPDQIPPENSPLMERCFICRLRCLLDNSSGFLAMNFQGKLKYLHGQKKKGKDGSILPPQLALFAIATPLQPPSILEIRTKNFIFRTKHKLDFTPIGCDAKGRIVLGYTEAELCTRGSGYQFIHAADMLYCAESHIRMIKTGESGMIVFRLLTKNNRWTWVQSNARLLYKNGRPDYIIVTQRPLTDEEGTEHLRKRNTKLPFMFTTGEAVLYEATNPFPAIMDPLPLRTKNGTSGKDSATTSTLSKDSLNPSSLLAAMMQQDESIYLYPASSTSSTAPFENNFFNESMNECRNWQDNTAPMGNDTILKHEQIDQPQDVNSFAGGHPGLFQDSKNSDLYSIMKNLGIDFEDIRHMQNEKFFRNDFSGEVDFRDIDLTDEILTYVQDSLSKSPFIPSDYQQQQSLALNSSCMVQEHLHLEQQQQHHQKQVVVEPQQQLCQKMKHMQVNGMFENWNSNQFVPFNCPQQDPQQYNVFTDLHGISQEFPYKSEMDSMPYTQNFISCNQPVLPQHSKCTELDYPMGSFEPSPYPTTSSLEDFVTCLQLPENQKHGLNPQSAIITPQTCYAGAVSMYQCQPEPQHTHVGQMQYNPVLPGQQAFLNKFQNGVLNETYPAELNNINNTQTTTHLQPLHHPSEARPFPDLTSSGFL
In short: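 Read-out: reporter mRNA quantified by RT-PCR with fluorescent primer extension and capillary electrophoresis. Human HepG2 liver cells carried transfected cis-promoter reporter units and were exposed to chemical for 24 h; gain or loss fitted relative to DMSO.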

[6] = ATG_AP_1_CIS: Attagene CIS-FACTORIAL HepG2 Assay for human Activator Protein 1 (AP-1) (AID 2282931); details: HepG2 Attagene cis-factorial AP-1 reporter mRNA; actives raise or lower the signal
In short: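 Reporter transcripts were measured 24 h after dosing by RT-PCR and capillary electrophoresis of fluorescent fragments. Cells: HepG2 carrying transfected cis-regulated reporter constructs reading endogenous factor activity. Gain or loss fitted against DMSO.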

[7] = ATG_AP_2_CIS: Attagene CIS-FACTORIAL HepG2 Assay for human Activator Protein 2 (AP-2) (AID 2282932); details: HepG2 AP-2 cis-reporter, Attagene transcription factor profiling; actives raise or lower the signal
In short: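 HepG2 cells transiently transfected with cis-element reporter units and exposed for 24 h. Reporter mRNA measured by RT-PCR, FAM labelling, HpaI digestion and capillary electrophoresis. Changes in either direction fitted relative to DMSO.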

[8] = ATG_BRE_CIS: Attagene CIS-FACTORIAL HepG2 Assay for human Bone Morphogenetic Protein (BMP) Response Element (BRE) (AID 2282933); details: HepG2 BMP response element reporter, Attagene transcription factor profiling; actives raise or lower the signal
In short: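 Gain- or loss-of-signal was derived by bidirectional fitting against DMSO controls. The signal came from reporter mRNA, measured by RT-PCR and capillary electrophoresis, in HepG2 cells transiently carrying multiple reporter units and dosed for 24 h.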

[9] = molecular target: Retinoic acid receptor alpha (Homo sapiens) (UniProt P10276); test: ATG_DR5_RAR_CIS: Attagene CIS-FACTORIAL HepG2 Assay for human Retinoic Acid Receptor Alpha (RARE), DR5 submotif (AID 2282934); details: HepG2 Attagene cis-factorial RARE DR5 reporter, mRNA; actives raise or lower the signal
Chain of Retinoic acid receptor alpha (Homo sapiens) (P10276 whole entry, looked up): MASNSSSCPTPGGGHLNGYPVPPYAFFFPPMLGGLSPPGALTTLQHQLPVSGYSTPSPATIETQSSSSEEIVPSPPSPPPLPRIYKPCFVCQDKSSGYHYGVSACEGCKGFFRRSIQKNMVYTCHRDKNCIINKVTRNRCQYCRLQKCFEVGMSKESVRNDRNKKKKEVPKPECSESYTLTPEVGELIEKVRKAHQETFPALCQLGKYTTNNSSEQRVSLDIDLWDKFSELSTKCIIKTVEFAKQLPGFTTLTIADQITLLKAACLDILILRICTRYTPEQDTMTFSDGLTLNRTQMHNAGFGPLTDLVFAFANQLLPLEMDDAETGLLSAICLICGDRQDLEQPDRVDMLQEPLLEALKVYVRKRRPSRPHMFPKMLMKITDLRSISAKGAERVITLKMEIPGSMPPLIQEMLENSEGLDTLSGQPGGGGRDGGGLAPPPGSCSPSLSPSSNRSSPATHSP
In short: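 Read-out: DR5-driven reporter transcript measured by RT-PCR, 6-FAM primer extension, HpaI digest and capillary electrophoresis. Human HepG2 liver cells carry transiently transfected cis-element reporter constructs; dosing lasts 24 h. Gain or loss of signal fitted against DMSO baseline.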

[10] = molecular target: Transcription factor E2F1 (Homo sapiens) (UniProt Q01094); test: ATG_E2F_CIS: Attagene CIS-FACTORIAL HepG2 Assay for human E2F Transcription Factor 1 (AID 2282935); details: HepG2 Attagene cis-reporter, E2F reporter RNA transcripts; actives raise or lower the signal
Chain of Transcription factor E2F1 (Homo sapiens) (Q01094 whole entry, looked up): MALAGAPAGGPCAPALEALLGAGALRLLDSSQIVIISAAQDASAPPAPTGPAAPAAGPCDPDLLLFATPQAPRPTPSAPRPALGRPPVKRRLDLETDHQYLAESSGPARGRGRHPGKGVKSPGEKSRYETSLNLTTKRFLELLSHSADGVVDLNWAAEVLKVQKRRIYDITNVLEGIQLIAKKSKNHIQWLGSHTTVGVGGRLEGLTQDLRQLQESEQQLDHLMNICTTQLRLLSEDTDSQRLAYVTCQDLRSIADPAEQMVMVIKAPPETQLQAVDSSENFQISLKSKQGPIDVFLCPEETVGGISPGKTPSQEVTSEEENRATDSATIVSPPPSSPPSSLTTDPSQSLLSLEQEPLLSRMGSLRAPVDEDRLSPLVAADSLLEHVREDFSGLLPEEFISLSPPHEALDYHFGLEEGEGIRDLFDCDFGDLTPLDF
In short: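 Endogenous E2F1 activity read through cis-promoter reporter units transfected into HepG2. After 24 h compound treatment, reporter mRNA measured by RT-PCR, HpaI digestion and capillary electrophoresis. Bidirectional fit versus DMSO.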

[11] = ATG_E_Box_CIS: Attagene CIS-FACTORIAL HepG2 Assay for human Enhancer Box (E-box) (AID 2282936); details: HepG2 E-box cis-reporter transcription, actives raise or lower the signal
In short: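 HepG2 cells transiently transfected with multiplexed cis-element reporter units, dosed 24 h; reporter mRNA quantified by RT-PCR, 6-FAM labelling, HpaI digestion and capillary electrophoresis. E-box (USF1) signal fitted bidirectionally vs DMSO.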

[12] = ATG_M_61_CIS: Attagene CIS-FACTORIAL HepG2 Assay for M61 Transcription Factor (Internal Marker) (AID 2282937); details: HepG2 Attagene CIS-FACTORIAL M61 internal marker reporter; actives raise or lower the signal
In short: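 Readout: fluorescent reporter mRNA fragments resolved by capillary electrophoresis after RT-PCR. Transiently transfected human HepG2 cells carried MRTU constructs reporting endogenous TF activity; 24 h chemical exposure; gain or loss of signal fitted relative to DMSO.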

[13] = ATG_EGR_CIS: Attagene CIS-FACTORIAL HepG2 Assay for human Early Growth Response 1 (EGR1) (AID 2282938); details: HepG2 Attagene CIS-FACTORIAL EGR reporter mRNA; actives raise or lower the signal
In short: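 Read-out: fluorescent reporter-mRNA fragments resolved by capillary electrophoresis after RT-PCR, 24 h post-dose in transiently transfected HepG2. Endogenous transcription-factor activity reported via cis-element-regulated reporter units; gain or loss fitted relative to DMSO.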

[14] = ATG_M_19_CIS: Attagene CIS-FACTORIAL HepG2 Assay for M19 Transcription Factor (Internal Marker) (AID 2282939); details: HepG2 Attagene CIS-FACTORIAL M19 internal marker reporter; actives raise or lower the signal
In short: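 Following a 24 h exposure, RNA from transfected HepG2 cells was reverse-transcribed, PCR-amplified with reporter-specific primers, end-labelled with 6-FAM and HpaI-digested before capillary separation. Values represent gain or loss versus DMSO.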

[15] = ATG_Ets_CIS: Attagene CIS-FACTORIAL HepG2 Assay for human Erythroblast Transformation Specific (ETS) (AID 2282941); details: HepG2 ETS cis-reporter transcription, actives raise or lower the signal
In short: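 Steps: transfect HepG2 with multiple reporter units; treat compound 24 h; isolate RNA, DNase-treat, reverse-transcribe; PCR-amplify, label with 6-FAM, digest with HpaI; separate by capillary electrophoresis. Activity fitted both directions versus DMSO.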

[16] = molecular target: Hepatocyte nuclear factor 3-beta (Homo sapiens) (UniProt Q9Y261); test: ATG_FoxA2_CIS: Attagene CIS-FACTORIAL HepG2 Assay for human Forkhead box A2 (FOXA2) (AID 2282942); details: HepG2 cis-reporter transcription factor activity, 24 h; actives raise or lower the signal
Chain of Hepatocyte nuclear factor 3-beta (Homo sapiens) (Q9Y261 whole entry, looked up): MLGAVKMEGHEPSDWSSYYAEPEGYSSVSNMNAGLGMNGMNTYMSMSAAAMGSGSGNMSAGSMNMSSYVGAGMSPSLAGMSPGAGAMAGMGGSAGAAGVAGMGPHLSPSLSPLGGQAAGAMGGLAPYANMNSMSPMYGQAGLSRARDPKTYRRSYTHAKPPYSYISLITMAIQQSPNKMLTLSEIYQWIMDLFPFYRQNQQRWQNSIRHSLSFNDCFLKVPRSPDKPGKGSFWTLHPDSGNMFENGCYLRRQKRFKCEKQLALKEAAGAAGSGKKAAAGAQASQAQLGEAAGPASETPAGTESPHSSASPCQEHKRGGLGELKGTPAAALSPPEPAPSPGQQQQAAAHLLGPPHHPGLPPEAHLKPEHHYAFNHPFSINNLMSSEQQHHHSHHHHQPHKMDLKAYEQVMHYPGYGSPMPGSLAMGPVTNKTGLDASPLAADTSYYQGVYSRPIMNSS
In short: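 Readout: fluorescent reporter transcripts resolved by capillary electrophoresis after RT-PCR. Transiently transfected HepG2, 24 h compound exposure, endogenous TF activity at cis promoter elements. Gain or loss of signal fitted relative to DMSO.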

[17] = ATG_FoxO_CIS: Attagene CIS-FACTORIAL HepG2 Assay for human Forkhead box O (FoxO) (AID 2282943); details: HepG2 Attagene cis-reporter, FoxO element, mRNA; actives raise or lower the signal
In short: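 Read-out: fluorescence of 6-FAM-labelled reporter cDNA fragments resolved by capillary electrophoresis. Transiently transfected HepG2 cells were dosed for 24 h; activity fitted in both directions relative to DMSO controls.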

[18] = ATG_GATA_CIS: Attagene CIS-FACTORIAL HepG2 Assay for human GATA Binding Protein (AID 2282944); details: HepG2 GATA cis-element reporter, Attagene multiplex mRNA; actives raise or lower the signal
In short: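 DMSO serves as negative control and baseline for bidirectional fitting of reporter mRNA changes. HepG2 cells bearing transiently transfected cis-promoter reporters were exposed 24 h; transcripts detected via RT-PCR and capillary electrophoresis.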

[19] = ATG_GLI_CIS: Attagene CIS-FACTORIAL HepG2 Assay for human Zinc Finger Protein GLI1 (AID 2282945); details: HepG2, Attagene cis-factorial reporter mRNA, GLI element; actives raise or lower the signal
In short: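 Transiently transfected HepG2 cells report endogenous transcription factor activity via cis-element-driven reporter units. After 24 h compound exposure, reporter mRNA was measured by RT-PCR with capillary electrophoresis; bidirectional fitting against DMSO baseline.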

[20] = ATG_ERE_CIS: Attagene CIS-FACTORIAL HepG2 Assay for Estrogen Response Element (ERE) (AID 2282940); details: HepG2 ERE cis-reporter, Attagene RNA transcript; actives raise or lower the signal
In short: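 HepG2, transient cis-reporter units, 24 h exposure. RNA isolated, oligo(dT) RT, reporter-specific PCR, FAM extension, HpaI cut, CE detection. Gain/loss-of-signal vs DMSO.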

Measured: AC50

IC(I)I
active: [5] 12.8 µM
not listed: [20]
inactive: all other assays above

CN(C)C(=O)Nc1ccc(Oc2ccc(Cl)cc2)cc1
active: [3] 71.9 µM | [4] 72 µM | [6] 100 µM | [8] 113 µM
not listed: [20]
inactive: all other assays above

OCc1ccc(Cl)cc1Cl
not listed: [20]
inactive: all other assays above

Cc1c(C2(c3cc(Br)c(O)c(Br)c3C)OS(=O)(=O)c3ccccc32)cc(Br)c(O)c1Br
active: [5] 32.5 µM
not listed: [20]
inactive: all other assays above

CC=CC=CCOC(=O)C(C)C
active: [4] 130 µM | [6] 100 µM
not listed: [20]
inactive: all other assays above

CCCCC(CC)COC(C)=O (stereo not given)
not listed: [14] | [20]
inactive: all other assays above

CC(C)c1ccccc1O
active: [5] 42.9 µM
not listed: [16] | [20]
inactive: all other assays above

Cc1ccc(OC(=O)c2ccccc2O)cc1
active: [6] 122 µM
not listed: [13] | [20]
inactive: all other assays above

CN(c1nccc(=O)[nH]1)C1CCN(c2nc3ccccc3n2Cc2ccc(F)cc2)CC1
not listed: [14]
inactive: all other assays above

CCCCCCCCSCCO
active: [1] 100 µM | [2] 100 µM | [3] 100 µM | [4] 148 µM
not listed: [14] | [16] | [20]
inactive: all other assays above

O=C1OC(=O)c2c(Cl)c(Cl)c(Cl)c(Cl)c21
active: [5] 36.2 µM | [16] 33.2 µM
not listed: [14] | [20]
inactive: all other assays above

C=CCCCCCCCCCC
not listed: [13] | [20]
inactive: all other assays above

CC1=C(Br)C(=O)C(Br)=C/C1=C(/c1ccccc1S(=O)(=O)O)c1cc(Br)c(O)c(Br)c1C
active: [5] 51.1 µM
not listed: [13] | [20]
inactive: all other assays above

CCCCCCC(CO)CCCC (stereo not given)
active: [5] 25.6 µM
not listed: [13] | [20]
inactive: all other assays above

CCOc1ccc(N=Nc2ccc(C=Cc3ccc(N=Nc4ccc(OCC)cc4)cc3S(=O)(=O)O)c(S(=O)(=O)O)c2)cc1
active: [5] 12.2 µM | [8] 7.28 µM
not listed: [14] | [20]
inactive: all other assays above
